Active and inactive are the calls of the source.
Key:
[1] = small molecules captured by biotinylated probe aFSTL3 – biochemical, small-molecule microarray, fluorescence 635/667, stem cell growth factor project, primary screen (AID 1064); conditions: higher = more signal;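 also: measures binding of the biotinylated anti-FSTL3 antibody to printed compounds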
[2] = binders from COS7 lysate, DM2A8 probe, primary screen, torsin A project, cell lysate, small-molecule microarray, fluorescence 635/667 (AID 1065); conditions: higher = more signal, COS7 lysate expressing mutant human TOR1A
[3] = small molecules captured by biotinylated probe aFGF2 – biochemical, small-molecule microarray, fluorescence 635/667, stem cell growth factor project, primary screen (AID 1067); conditions: higher = more signal;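 also: measures binding of biotinylated aFGF2 protein to printed compounds on slides; z-score merges feature fluorescence and signal-to-noise across triplicate slides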
[4] = small molecules captured by biotinylated probe aFGF10 – biochemical, small-molecule microarray, fluorescence 635/667, stem cell growth factor project, primary screen (AID 1071); conditions: higher = more signal;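 also: score merges 667 nm spot intensity and signal to noise from triplicate slides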
[5] = molecular target: Neurogenic locus notch homolog protein 2 (Homo sapiens) (UniProt Q04721); assay: small molecules binding Notch2 protein – biochemical, small-molecule microarray, 635 nm fluorescence, stem cell growth factors, primary screen (AID 1073); conditions: higher = more signal
[6] = molecular target: Pro-neuregulin-1, membrane-bound isoform (Homo sapiens) (UniProt Q02297); assay: small molecules binding neuregulin-1 protein – biochemical, small-molecule microarray, fluorescence 635/667, psychiatric disease protein project, primary screen (AID 1075); conditions: NRG1 binding, 635 nm fluorescence, higher = more signal;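 also: score combines 667 nm spot fluorescence with signal to noise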
[7] = test system: Neuregulin-1 EGF-like domain; assay: small molecules binding NRG1 EGF domain – biochemical, small-molecule microarray, 635 nm fluorescence, primary screen (AID 1081); conditions: higher = more signal;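 also: binding of the protein to compounds printed on small-molecule microarray slides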
[8] = FRG1 expression reporter modulators in myotubes – cell-based, C2C12 myotubes, firefly/Renilla luciferase, luminescence, FRG1 inhibition for FSHD, primary screen (AID 1084); conditions: FRG1 promoter luciferase, higher = more signal, called active from +8 up or from −8 down
[9] = small molecules captured by biotinylated probe aFST – biochemical, small-molecule microarray, fluorescence 635/667, stem cell growth factor project, primary screen (AID 1086); conditions: higher = more signal;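 also: score merges 667 nm fluorescence with signal-to-noise of each printed compound spot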
[10] = binders of probe aHhip on microarray, primary screen, stem cell growth factor project, biochemical, small-molecule microarray, fluorescence 635/667 (AID 1087); conditions: higher = more signal;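 also: score merges spot fluorescence at 667nm with spot signal to noise ratio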
[11] = test system: PRMT1 (protein arginine N-methyltransferase 1); assay: small molecules binding arginine methyltransferase PRMT1 – biochemical, small-molecule microarray, 635 nm fluorescence, primary screen (AID 1088); conditions: higher = more signal;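 also: binding of Prmt1 protein to compounds spotted on small-molecule microarray slides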
[12] = growth effects on S. cerevisiae YJM789 – YJM789 clinical isolate, OD600, 24 h, basal, primary screen (AID 1089); conditions: higher = more signal, called active from +8 up or from −8 down;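 also: growth of clinical yeast isolate S. cerevisiae YJM 789 seeded 1000 cells per well; test concentration not given here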
[13] = S. pombe growth modifiers, basal conditions – strain 972, OD600, 24 h, no modulator, primary screen (AID 1090);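 also: basal condition with compound alone and no growth modifier present; test concentration not given here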; conditions: S. pombe 972 growth, higher = more signal, called active from +8 up or from −8 down
[14] = budding yeast growth modifiers under rapamycin – strain BY4716, OD600, 96 h, primary screen (AID 1091); also: test concentration not given here; conditions: S. cerevisiae BY4716 + rapamycin, higher = more signal, called active from +8 up or from −8 down
[15] = molecular target: Torsin-1A-interacting protein 2 (Homo sapiens) (UniProt Q8NFQ8); assay: small molecules binding lysate-expressed LULL1 – cell lysate, human LULL1 lysate, 635/667 nm fluorescence, primary screen (AID 1092); conditions: small-molecule microarray, hLULL1 lysate binding, 635 nm fluorescence; higher = more signal;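 also: probe is lysate of COS7 cells overexpressing human LULL1; score merges per-feature 667 nm fluorescence with signal-to-noise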
[16] = optical density change of DRC41 E. coli – strain DRC41, OD650, 24 h, E. coli filamentation project, primary screen (AID 1093);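 also: MC1000 strain lacking acrAB efflux and sulA so SOS filamentation is blocked; test concentration not given here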; conditions: E. coli DRC41 growth, higher = more signal, called active from +8 up or from −8 down
[17] = probe aLefty2 binding to arrayed compounds – biochemical, biotinylated probe, 635/667 nm fluorescence, primary screen (AID 1094); conditions: small-molecule microarray, higher = more signal;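 also: score merges spot fluorescence near 667 nm with spot signal-to-noise ratio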
[18] = test system: Noggin (protein binding on small-molecule microarray); assay: small molecules binding Noggin protein – biochemical, 635/667 nm fluorescence, primary screen (AID 1095); conditions: 635 nm fluorescence, higher = more signal;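 also: score merges 667 nm feature fluorescence with signal to noise over triplicate slides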
[19] = molecular target: Neurogenic locus notch homolog protein 3 (Homo sapiens) (UniProt Q9UM47); assay: small molecules binding NOTCH3 protein – biochemical, 635/667 nm fluorescence, primary screen (AID 1096); conditions: small-molecule microarray, 635 nm fluorescence, higher = more signal
[20] = probe aEGFR binding to arrayed compounds – biochemical, biotinylated probe, 635/667 nm fluorescence, primary screen (AID 1097); conditions: small-molecule microarray, higher = more signal;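 also: probe is a biotinylated anti-EGFR antibody binding compounds printed on slides; score combines fluorescence near 667 nm and signal to noise of each spot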

Sequence of Neurogenic locus notch homolog protein 2 (Homo sapiens) (Q04721 whole entry, looked up, canonical isoform): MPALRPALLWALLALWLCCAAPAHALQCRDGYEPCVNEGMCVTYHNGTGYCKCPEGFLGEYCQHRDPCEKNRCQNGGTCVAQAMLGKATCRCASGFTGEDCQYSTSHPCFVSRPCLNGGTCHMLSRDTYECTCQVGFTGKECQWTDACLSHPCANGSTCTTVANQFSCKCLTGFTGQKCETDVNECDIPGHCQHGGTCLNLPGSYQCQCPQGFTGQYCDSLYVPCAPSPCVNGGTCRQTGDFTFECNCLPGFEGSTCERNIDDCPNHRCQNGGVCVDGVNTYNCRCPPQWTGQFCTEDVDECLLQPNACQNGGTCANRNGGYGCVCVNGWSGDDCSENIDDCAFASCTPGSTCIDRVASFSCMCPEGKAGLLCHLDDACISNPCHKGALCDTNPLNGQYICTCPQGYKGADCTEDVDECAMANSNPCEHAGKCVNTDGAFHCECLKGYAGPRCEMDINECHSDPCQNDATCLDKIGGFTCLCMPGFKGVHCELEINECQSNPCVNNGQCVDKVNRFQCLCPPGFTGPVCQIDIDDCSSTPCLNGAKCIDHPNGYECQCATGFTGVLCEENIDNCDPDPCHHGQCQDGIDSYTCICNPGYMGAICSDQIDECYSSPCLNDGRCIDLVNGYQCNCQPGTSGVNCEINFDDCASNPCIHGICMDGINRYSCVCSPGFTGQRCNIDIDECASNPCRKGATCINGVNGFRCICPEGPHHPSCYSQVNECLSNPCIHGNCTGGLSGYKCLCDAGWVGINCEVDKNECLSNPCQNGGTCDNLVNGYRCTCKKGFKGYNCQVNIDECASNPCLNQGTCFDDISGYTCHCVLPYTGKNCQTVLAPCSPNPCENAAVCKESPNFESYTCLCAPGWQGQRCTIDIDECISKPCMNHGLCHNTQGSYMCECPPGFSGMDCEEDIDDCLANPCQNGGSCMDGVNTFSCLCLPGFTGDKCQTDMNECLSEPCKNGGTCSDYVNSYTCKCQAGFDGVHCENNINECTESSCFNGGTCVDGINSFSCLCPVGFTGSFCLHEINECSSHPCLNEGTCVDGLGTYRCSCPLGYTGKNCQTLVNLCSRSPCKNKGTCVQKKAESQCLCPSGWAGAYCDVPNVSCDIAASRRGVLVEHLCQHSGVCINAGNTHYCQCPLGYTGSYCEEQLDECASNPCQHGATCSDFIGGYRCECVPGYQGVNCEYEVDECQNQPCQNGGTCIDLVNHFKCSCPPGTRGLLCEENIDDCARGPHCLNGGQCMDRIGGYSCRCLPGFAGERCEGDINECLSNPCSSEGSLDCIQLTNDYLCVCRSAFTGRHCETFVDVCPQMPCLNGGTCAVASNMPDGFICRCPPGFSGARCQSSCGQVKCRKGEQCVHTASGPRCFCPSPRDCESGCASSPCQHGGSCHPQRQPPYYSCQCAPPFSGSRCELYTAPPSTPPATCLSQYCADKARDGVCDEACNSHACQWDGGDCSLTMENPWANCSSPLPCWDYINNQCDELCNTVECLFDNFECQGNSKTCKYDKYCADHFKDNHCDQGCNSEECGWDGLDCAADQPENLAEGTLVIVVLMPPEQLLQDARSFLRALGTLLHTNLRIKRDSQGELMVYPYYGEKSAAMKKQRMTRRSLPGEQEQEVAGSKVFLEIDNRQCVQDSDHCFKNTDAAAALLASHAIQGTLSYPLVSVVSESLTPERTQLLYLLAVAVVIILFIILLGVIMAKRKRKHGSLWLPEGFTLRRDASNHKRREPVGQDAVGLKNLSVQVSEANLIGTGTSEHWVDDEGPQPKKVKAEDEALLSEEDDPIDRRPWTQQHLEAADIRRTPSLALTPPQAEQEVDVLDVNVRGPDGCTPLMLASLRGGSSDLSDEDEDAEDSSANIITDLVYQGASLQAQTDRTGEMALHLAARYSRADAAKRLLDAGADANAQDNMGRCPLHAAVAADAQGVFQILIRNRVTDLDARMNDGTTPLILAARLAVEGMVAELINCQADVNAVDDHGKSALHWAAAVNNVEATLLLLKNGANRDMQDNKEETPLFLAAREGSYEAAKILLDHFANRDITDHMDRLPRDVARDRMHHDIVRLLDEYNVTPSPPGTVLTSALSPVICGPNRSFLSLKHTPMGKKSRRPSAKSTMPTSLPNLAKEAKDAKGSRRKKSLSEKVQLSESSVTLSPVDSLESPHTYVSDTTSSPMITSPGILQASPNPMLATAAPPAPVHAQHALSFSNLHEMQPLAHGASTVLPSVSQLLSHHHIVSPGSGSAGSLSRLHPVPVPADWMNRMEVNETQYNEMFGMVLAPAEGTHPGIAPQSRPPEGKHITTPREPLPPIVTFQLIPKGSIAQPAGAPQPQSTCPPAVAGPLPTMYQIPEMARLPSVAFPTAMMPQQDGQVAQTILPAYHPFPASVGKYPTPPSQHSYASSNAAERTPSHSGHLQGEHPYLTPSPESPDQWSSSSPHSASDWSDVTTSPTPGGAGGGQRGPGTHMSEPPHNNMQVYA
Sequence of Neurogenic locus notch homolog protein 3 (Homo sapiens) (Q9UM47 whole entry, looked up): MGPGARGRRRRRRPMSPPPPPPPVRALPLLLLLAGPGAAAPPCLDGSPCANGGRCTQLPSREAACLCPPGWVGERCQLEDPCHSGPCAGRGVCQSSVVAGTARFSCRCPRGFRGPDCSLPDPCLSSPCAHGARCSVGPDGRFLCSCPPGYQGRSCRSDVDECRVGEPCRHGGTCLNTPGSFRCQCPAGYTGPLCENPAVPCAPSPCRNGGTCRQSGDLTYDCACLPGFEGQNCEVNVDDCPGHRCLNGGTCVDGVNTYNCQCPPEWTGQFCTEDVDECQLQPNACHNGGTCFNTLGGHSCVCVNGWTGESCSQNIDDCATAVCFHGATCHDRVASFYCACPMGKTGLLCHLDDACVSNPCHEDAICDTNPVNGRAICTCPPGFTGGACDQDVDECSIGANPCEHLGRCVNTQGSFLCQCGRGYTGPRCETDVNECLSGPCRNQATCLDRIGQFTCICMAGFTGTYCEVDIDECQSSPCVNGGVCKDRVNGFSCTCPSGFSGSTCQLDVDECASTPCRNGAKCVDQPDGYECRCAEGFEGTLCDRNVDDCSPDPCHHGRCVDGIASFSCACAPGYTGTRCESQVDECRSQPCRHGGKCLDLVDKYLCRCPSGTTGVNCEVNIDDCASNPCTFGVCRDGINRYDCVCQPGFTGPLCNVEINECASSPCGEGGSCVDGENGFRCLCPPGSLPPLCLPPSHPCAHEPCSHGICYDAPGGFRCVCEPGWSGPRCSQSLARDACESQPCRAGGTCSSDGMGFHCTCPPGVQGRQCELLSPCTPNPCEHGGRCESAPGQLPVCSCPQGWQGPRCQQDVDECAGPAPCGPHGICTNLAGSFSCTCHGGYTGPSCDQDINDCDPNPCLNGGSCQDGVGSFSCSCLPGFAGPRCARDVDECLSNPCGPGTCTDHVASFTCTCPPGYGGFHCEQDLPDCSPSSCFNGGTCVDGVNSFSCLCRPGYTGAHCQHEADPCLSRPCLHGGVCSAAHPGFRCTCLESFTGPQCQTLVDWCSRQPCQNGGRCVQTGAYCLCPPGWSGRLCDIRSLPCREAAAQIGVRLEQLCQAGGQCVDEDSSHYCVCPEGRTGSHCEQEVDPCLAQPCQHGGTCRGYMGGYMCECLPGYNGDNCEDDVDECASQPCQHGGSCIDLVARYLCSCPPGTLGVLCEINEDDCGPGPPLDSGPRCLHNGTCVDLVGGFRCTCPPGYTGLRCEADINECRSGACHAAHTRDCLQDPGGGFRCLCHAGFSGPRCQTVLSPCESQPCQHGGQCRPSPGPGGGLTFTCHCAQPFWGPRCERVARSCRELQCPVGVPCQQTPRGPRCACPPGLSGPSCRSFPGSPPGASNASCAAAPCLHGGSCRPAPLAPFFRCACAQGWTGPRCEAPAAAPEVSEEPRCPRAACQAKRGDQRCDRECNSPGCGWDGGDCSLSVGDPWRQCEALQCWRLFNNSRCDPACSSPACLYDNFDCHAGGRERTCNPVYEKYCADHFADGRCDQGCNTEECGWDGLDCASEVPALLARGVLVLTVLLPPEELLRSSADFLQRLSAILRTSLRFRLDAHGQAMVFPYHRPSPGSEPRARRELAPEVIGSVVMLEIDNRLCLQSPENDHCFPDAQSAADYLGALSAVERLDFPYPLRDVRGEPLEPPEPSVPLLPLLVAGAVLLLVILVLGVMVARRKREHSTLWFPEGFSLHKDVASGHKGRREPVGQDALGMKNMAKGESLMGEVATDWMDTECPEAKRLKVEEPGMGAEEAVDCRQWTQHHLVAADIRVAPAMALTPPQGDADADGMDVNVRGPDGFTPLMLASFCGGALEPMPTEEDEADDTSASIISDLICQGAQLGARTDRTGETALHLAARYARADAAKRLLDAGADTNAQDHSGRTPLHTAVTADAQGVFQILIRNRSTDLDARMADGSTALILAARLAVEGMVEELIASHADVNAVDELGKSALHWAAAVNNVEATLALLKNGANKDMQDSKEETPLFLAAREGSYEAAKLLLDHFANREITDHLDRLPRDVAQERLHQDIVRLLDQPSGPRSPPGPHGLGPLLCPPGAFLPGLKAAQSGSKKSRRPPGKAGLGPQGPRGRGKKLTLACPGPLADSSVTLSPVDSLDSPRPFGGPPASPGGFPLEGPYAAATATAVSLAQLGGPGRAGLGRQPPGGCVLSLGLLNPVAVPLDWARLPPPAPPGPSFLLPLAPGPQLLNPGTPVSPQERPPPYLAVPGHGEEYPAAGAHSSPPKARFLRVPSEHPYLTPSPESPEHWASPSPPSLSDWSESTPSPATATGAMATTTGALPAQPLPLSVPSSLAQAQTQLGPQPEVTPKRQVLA

| Structure (SMILES) | composite z-score [1] | composite z-score [2] | composite z-score [3] | composite z-score [4] | composite z-score [5] | composite z-score [6] | composite z-score [7] | z-score [8] | composite z-score [9] | composite z-score [10] | composite z-score [11] | z-score [12] | z-score [13] | z-score [14] | composite z-score [15] | z-score [16] | composite z-score [17] | composite z-score [18] | composite z-score [19] | composite z-score [20] |
| --- | --- | --- | --- | --- | --- | --- | --- | --- | --- | --- | --- | --- | --- | --- | --- | --- | --- | --- | --- | --- |
| CC1(C)OC[C@@]23C=C(Br)[C@@H](C[C@H]12)[C@@]1(CO1)C3=O | -0.401 | 0.374 | -0.105 | 0.403 | 0.517 | 0.146 | 0.149 | -0.468 (inactive) | 0.0965 | -0.0423 | -0.0986 | 0.409 (inactive) | -1.24 (inactive) | 0.125 (inactive) | -0.202 | -0.665 (inactive) | -0.153 | 0.232 | 0.378 | -0.109 |
| COCCOC(=O)N1C(=O)[C@@]2(c3cc(C#Cc4ccc(OC)cc4)ccc31)[C@H](C(=O)Nc1nc3ccccc3s1)[C@H]1C(=O)O[C@H](c3ccccc3)[C@H](c3ccccc3)N1[C@@H]2c1ccccc1OCCO | -0.233 | 0.444 | -0.126 | 0.329 | 1.02 | 0.176 | 0.923 | 0.349 (inactive) | -0.179 | -0.283 | 1.58 | 0.455 (inactive) | 0.318 (inactive) | 1.62 (inactive) | 1.55 | 1.86 (inactive) | -0.179 | 1.06 | 1.13 | -0.0531 |
| CN(C)CCCNC(=O)[C@@]1(Cc2ccccc2I)c2ccccc2C(=O)N(Cc2ccccc2)[C@H]1c1ccc(CO)cc1 | -0.803 | -0.451 | 0.106 | 1.02 | 0.647 | 0.834 | 1.39 | -4.24 (inactive) | 0.386 | -0.66 | 1.53 | -0.282 (inactive) | -14 (active) | -2.33 (inactive) | 3.43 | 0.207 (inactive) | -0.542 | 0.557 | 1.08 | 0.0054 |
| CCCC[C@@H](O)C1=C(COC)Cn2c(=O)n(-c3ccccc3)c(=O)n2[C@H]1CO | -0.306 | -0.191 | -0.226 | 0.13 | -0.167 | -0.43 | -0.336 | -1.12 (inactive) | -0.292 | -0.236 | -0.0379 | -1.48 (inactive) | -1.13 (inactive) | -0.721 (inactive) | -0.0333 | 2.84 (inactive) | -0.246 | -0.102 | -0.62 | -0.203 |
| COCCOC(=O)N1C(=O)[C@@]2(c3cc(C#CC4=CCCCC4)ccc31)[C@H](c1ccc(OCCO)cc1)N1[C@H](c3ccccc3)[C@H](c3ccccc3)OC(=O)[C@H]1[C@@H]2C(=O)N1CCCCCCC1 | 2.32 | 0.945 | 0.303 | 0.474 | 1.37 | 1.07 | 1.13 | -1.62 (inactive) | 2.12 | 1.9 | 1.54 | -1.06 (inactive) | -0.301 (inactive) | 1.89 (inactive) | 2.96 | 3.25 (inactive) | 1.18 | 1.21 | 1.07 | 0.604 |
| C=CCN1C(=O)[C@]2(O[C@H](CCO)[C@@H]([Si](C)(C)c3ccc(OC)cc3)[C@@H]2C)c2ccccc21 | -0.277 | -0.313 | -0.144 | -0.314 | -0.599 | 0.174 | 0.122 | -3.89 (inactive) | -0.488 | -0.0933 | -0.539 | -2.75 (inactive) | -3.07 (inactive) | 5.72 (inactive) | 0.602 | -0.41 (inactive) | -0.0962 | -0.788 | -0.593 | -0.178 |
| COCC1=C([C@H](O)CCc2ccccc2)[C@H](CO)n2c(=O)n(-c3ccccc3)c(=O)n2C1 | -0.13 | -0.235 | -0.112 | 0.204 | -0.423 | -0.675 | -0.416 | -3.19 (inactive) | -0.371 | -0.156 | -0.872 | -1.47 (inactive) | -1.41 (inactive) | -0.259 (inactive) | -0.728 | 2.86 (inactive) | -0.0146 | -0.0338 | -0.907 | -0.253 |
| C=CCOC(=O)[C@H]1[C@@H]2C(=O)O[C@@H](c3ccccc3)[C@@H](c3ccccc3)N2[C@@H](c2ccc(OCCOC(=O)[C@H]3C[C@H]4C(=O)NCC(=O)N4[C@H]3c3ccc(O)cc3)cc2)[C@]12C(=O)Nc1ccc(I)cc12 | -0.309 | 1.03 | -0.0867 | 0.202 | 0.636 | 0.346 | 0.869 | -1.35 (inactive) | 0.392 | 0.064 | 1.3 | 0.203 (inactive) | 0.629 (inactive) | 4.17 (inactive) | 0.871 | 0.47 (inactive) | -0.148 | 0.895 | 0.672 | -0.0531 |
| CCOC(=O)C1=C(C(=O)OCC)N(S(=O)(=O)CC[Si](C)(C)C)[C@H](c2ccccc2)CC1 | 0.208 | 0.0516 | -0.0066 | 0.2 | 1.53 | -0.0059 | 0.884 | -2.55 (inactive) | 0.917 | 0.0623 | 1.03 | 0.807 (inactive) | 1.83 (inactive) | 1.85 (inactive) | 1.84 | -0.219 (inactive) | 0.138 | 0.472 | 1.07 | 0.108 |
| COC(=O)[C@@]1(Cc2ccc(F)cc2)[C@H]2c3cc(C(=O)N(C)C)n(CCn4cc([N+](=O)[O-])nc4C)c3C[C@H]2CN1C(=O)c1ccccc1 | 0.729 | -0.498 | 0.22 | 0.422 | 1.43 | 1.36 | 1.19 | 1.26 (inactive) | 0.593 | -0.166 | -0.394 | 0.126 (inactive) | 0.713 (inactive) | 0.942 (inactive) | 2.87 | -1.66 (inactive) | 0.12 | -0.885 | -0.455 | -0.0039 |
